Source: PubChem
A selection: hits, their analogues and other compounds. The true share with any hit is near 8.1%.
MCF10A rerep – DNA re-replication induction in MCF 10a cells; MCF 10A DNA re-replication, Hoechst nuclear intensity, 48 h; Potency, µM (top dose mostly 46.1 µM), usual class: activators; actives 2.9% (n = 350,000); AID 624296; note: nearly all actives have a fitted effect of over 50% in size
KB-V1 cytotox – kills drug-selected multidrug resistant KB-V1 cells; KB-V1 MDR cells viability, CellTiter-Glo, 72 h; actives 3.4% (n = 400,000); Potency, µM (top dose mostly 46.1 µM), usual class: cytotoxic; note: nearly all actives have a fitted effect of over 60% in size
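Drug-selected KB-V1 cells, grown in DMEM lacking phenol red with 10% FBS, receive compound titrations; after three days at 37 degrees C, surviving cell ATP is quantified by CellTiter-Glo luminescence and responses normalized and curve-fitted.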
KB-3-1 tox – KB-3-1 parental cell cytotoxicity | KB-3-1 viability, CellTiter-Glo ATP luminescence, 72 h | Potency, µM (titrated, usually from 46.1 µM), actives largely listed as cytotoxic | actives 1.4% (n = 400,000) | AID 1347075; note: nearly all actives have a fitted effect of over 60% in size
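Here the drug-naive KB-3-1 line serves as comparator for MDR sub-line selectivity; cells received compound titrations, 72 h at 37 °C, then CellTiter-Glo readout.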
SW480 rerep – induces DNA re-replication in SW480 colon adenocarcinoma cells; actives 1.8% (n = 340,000); Potency, µM (highest dose often 46.1 µM), actives largely listed as activators; SW480 DNA re-replication, Hoechst DNA content imaging, 48 h; note: nearly all actives have a fitted effect of over 55% in size
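First, 250 cells per well were seeded. Next, compound or vehicle (23 nL) was pinned in, plates sat 48 hr at 37 C. Finally Hoechst was added for 40 min before fluorescence scanning.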
ELG1 repair inh – blocks ELG1-dependent DNA repair in HEK293T cells | HEK293T ELG1-luciferase reporter, luminescence, 16 h; DNA damage induced by 5-fluorouridine | Potency, µM (titrated, usually from 46.1 µM), actives largely listed as inhibitors | actives 2.3% (n = 330,000); note: nearly all actives have a fitted effect of over 55% in size
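In this reporter screen, reduction of luminescence relative to DMSO vehicle indicated activity. Compounds and 5-fluorouridine were added together to 2,000 cells per well, incubated for 16 hr at 37 °C, then developed with ONE-Glo.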
A number is an active result; - = inactive; ? = inconclusive; . = not tested or not shown; [ ] = remark or other dose. Calls come from the whole dose curve; as a rule, active = well fitted curve in the direction sought with a large enough effect; inconclusive = small, poorly fitted or top-dose-only effect, or another doubt; inactive = no such curve, though single readings can be large; an effect the other way counts as inactive or inconclusive.

SMILES	MCF10A rerep	KB-V1 cytotox	KB-3-1 tox	SW480 rerep	ELG1 repair inh
c1ccc2nc3c(nc2c1)c1ccccc1n3CCN1CCOCC1	18µM	?	-	?	?
COc1ccccc1N(CC(=O)NCCSc1ccccc1)S(=O)(=O)c1ccccc1	-	.	.	-	.
CCS(=O)(=O)N1CCCC(C(=O)NCc2cccnc2)C1 (configuration not stated)	-	-	-	-	-
O=C1c2ccc(-c3nc4ccccc4o3)cc2C(=O)N1Cc1ccccc1	-	7.3µM	-	-	.
O=C(Nc1ccc(F)cc1)N(Cc1ccco1)Cc1cc2cc3c(cc2[nH]c1=O)OCO3	18.4µM	-	-	-	23.1µM
Cc1ccc(-n2c(NN)nc3ccccc3c2=O)c(C)c1	-	-	-	-	-
COCCCNC(=S)N/N=C/c1ccc(N(C)C)cc1	-	-	-	-	?
CCN(Cc1ccccc1)S(=O)(=O)c1ccc(S(=O)(=O)N(Cc2cccc(OC)c2)CC2CCCO2)cc1 (configuration not stated)	-	-	?	-	-
COC(=O)Nc1nc(-c2ccccc2)c(C(=O)c2ccc(Cl)cc2)s1	1µM	0.58µM	1µM	1.3µM	?
COc1cc(/C=C/C(=O)c2ccc(NS(=O)(=O)c3ccc(C)cc3)cc2)ccc1OC(F)F	23.1µM	?	-	?	?
CCCCNC(=O)C(CC)Sc1nc2sc(C(=O)OC)c(C)c2c(=O)n1N (configuration not stated)	-	4.61µM	-	?	?
O=C1c2ccc(-c3nc4ccccc4o3)cc2C(=O)N1Cc1cccnc1	9.2µM	-	-	?	.
O=C(Nc1ccc(OC(F)F)c(Cl)c1)C(c1ccccc1)c1ccccc1	2.3µM	?	?	-	-
COc1cc(-c2n[nH]c(=S)n2-c2cc(C(F)(F)F)ccc2Cl)cc(OC)c1OC	-	13µM	-	-	?
CN(C)c1ccc(/C=C/c2cccc[n+]2[O-])cc1	-	-	-	?	?
O=C(C1CCCN(S(=O)(=O)c2cccc3nonc23)C1)N1CCN(c2ccccc2Cl)CC1 (configuration not stated)	?	-	?	?	23.1µM
CCOc1cc(CNc2ccc3c(c2)OCCO3)cc(Br)c1OCC(N)=O	-	-	-	-	?
FC(F)(F)c1cccc(N2CCN(C(=S)NCC3CCCO3)CC2)c1 (configuration not stated)	?	-	?	-	21µM
Cc1ccc(S(=O)(=O)N(Cc2ccccc2)c2ccccc2C(=O)NCc2cccnc2)cc1	-	23.1µM	?	?	-
Cn1c(=O)n(Cc2ccc(Cl)cc2)c(=O)c2c1nc1n2CCN1Cc1ccco1	-	11.6µM	?	-	25.9µM
COc1cccc(NC(=O)CN(C)C(=O)c2cc(-c3ccccc3)nc3ccc(C)cc23)c1	?	-	-	?	.
COc1cc2c(cc1OC)C(C(=O)O)C(c1ccc(C)o1)N(C)C2=O (configuration not stated)	-	-	-	-[9.22 µM]	-
COc1ccc(C(=O)Cn2c(NCCO)nc3ccccc32)cc1	-	-	-	-	-
Cc1ccc(S(=O)(=O)c2cc3cc(Br)ccc3oc2=O)cc1	?	18µM	21µM	-	?
Cc1ccc(S(=O)(=O)N2CCOCC2)cc1C(=O)N(Cc1nnc(-c2ccccc2Cl)o1)C1CC1	-	?	-	-	10µM
SMILES	MCF10A rerep	KB-V1 cytotox	KB-3-1 tox	SW480 rerep	ELG1 repair inh
CCc1ccccc1NC(=O)c1ccc2[nH]c(C)c(C)c2c1	.	-	-	.	.
Cc1nc(NC(=O)C(C)(C)C)sc1C(=O)Cn1cc(CCc2ccccc2)nn1	.	-	-	.	.
Cc1ccc(S(=O)(=O)N2CCC(c3ccncc3)CC2)c(C)c1	.	-	20.6µM	.	.
COc1ccc(C(C)(C)C)cc1NC(=O)C1CCCO1 (configuration not stated)	-	-	-	?	-
COC(=O)Cn1ncc2c3ccccc3n(Cc3ccccc3)c2c1=O	-	23.1µM	-	-	-
CCOCc1[nH]c(=S)[nH]c(=O)c1Cc1ccc(OC(C)C)cc1	-	-	-	-	-
c1nc(N2CCN(Cc3ccc4c(c3)OCO4)CC2)c2[nH]cnc2n1	-	-	-	-	?
Cc1cc2[nH]c3c4ccccc4nc(C)c3c2cc1C	-	?	10µM	-	.
Nc1c(C(=O)Nc2ccc3c(c2)OCCO3)nnn1Cc1ccc(F)cc1	-	-	-	-	?
COc1ccc(-c2cnc(N)nc2-c2ccc(OC)cc2O)cc1	-	-	-	-	23µM
CC(=O)c1ccccc1OCC(O)CN1CCN(CCN2C(=O)c3cccc4cccc(c34)C2=O)CC1 (configuration not stated)	?	-	-	?	?
COc1cc2c(cc1OC)C(c1c(Cl)cccc1Cl)=NCC2	.	?	20.6µM	.	.
N/C(=N\OC(=O)COc1ccccc1)c1ccccn1	-	-	-	18µM	?
CN1CCN(C(=O)c2ccccc2N(Cc2ccccc2)S(=O)(=O)c2ccccc2)CC1	-	-	-	-	-
COc1ccc(-c2ccc3c(c2)O[C@@H](CN(C)C(=O)c2ccccc2F)[C@@H](C)CN([C@@H](C)CO)S3(=O)=O)cc1	.	-	-	.	.
CC1C/C(=C/c2cccn2C)C(=O)/C(=C/c2cccn2C)C1 (configuration not stated)	4.61µM	-	-	?	?
O=C(NNC1CC(=O)N(c2ccccc2)C1=O)c1ccccc1Cl (configuration not stated)	-	-	-	-	-
COc1ccccc1Nc1ccc(N)cc1	-	-	-	?	?
O=S(=O)(CC(CN1CCCCC1)N1CCCCC1)c1ccccc1 (configuration not stated)	6.5µM	-	-	?	?
CCc1ccc(Oc2nnnn2-c2ccc(C(N)=O)cc2)cc1	-	-	-	-	-
COc1ccc(NC(=O)c2ccc(Cl)c(S(=O)(=O)N3CCc4ccccc4C3)c2)cn1	?	4.6µM	-	-	?
FC(F)Oc1ccc(NC(=S)NCc2ccccc2)cc1Cl	-	?	?	?	-
COc1ccc(NC(=S)NC(=NS(=O)(=O)c2ccc(Cl)cc2)c2ccccc2)cc1	?	-	21µM	?	?
Cc1ccc(S(=O)(=O)N(Cc2ccccc2)c2ccccc2C(=O)N2CCCCC2)cc1	?	?	-	18.4µM	?
CCOc1cc(NC(=O)c2ccco2)c(OCC)cc1NC(=O)CCc1ccccc1OC	?	-	-	-	21µM
CC(C)c1cc(CNC(=O)c2cc(COc3cncc(Cl)c3)on2)on1	-	-	-	-	?
COc1cc(OC)cc(C(=O)Nc2ccc(C(=O)Nc3ccccc3OC)cc2)c1	?	?	?	?	16µM
